Mito fusion act = qHTS Assay for Small Molecule Inhibitors of Mitochondrial Division or Activators of Mitochondrial Fusion; S. cerevisiae fusion-defective mutant growth rescue, CellTiterGlo 48 h; Potency, µM (series often up to 46.1 µM), actives largely listed as activators; 320,000 compounds, 0.23% hits; AID 485298, 2010; further: nearly all actives have a fitted effect of over 45% in size
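Growth-rescue viability read-out: after 48 h at the non-permissive 37C in glycerol/ethanol YPEG, yeast mitochondrial fusion mutants are measured by CellTiterGlo luminescence; compounds (23 nl pinned per well) restoring growth score as division inhibitors or fusion activators.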
Abeta rescue = qHTS for compounds that reverse cellular toxicity of Amyloid beta (A-beta) peptide in yeast: Primary Screen. yeast expressing A-beta42, growth rescue, OD600, 48 h; response scale: 0% DMSO, 100% iron-clioquinol control. Potency, µM (titrated, usually from 46.1 µM), most hits filed as activators. 410,000 compounds, 0.063% hits. AID 1347071, 2019; further: nearly all actives have a fitted effect of over 55% in size
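Yeast growth medium received pinned compounds, then yeast cells expressing toxic A-beta were added; plates incubated at 30 C for 48 hr. Growth read as absorbance at 600 nm, normalized to DMSO and equimolar FeCl3 plus clioquinol controls.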
aSyn rescue = qHTS of alpha-syn Inhibitors | 370,000 compounds, 0.14% hits | Yeast expressing alpha-synuclein, growth rescue, BacTiter-Glo, 24 h | AID 652106, 2013 | Potency, µM (doses to about 46.1 µM), usual class: activators; further: nearly all actives have a fitted effect of over 65% in size
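Readout is rescue of growth in alpha-synuclein-expressing yeast, so inhibitors of toxicity appear as activators. Growth after 24 hr at 30 deg C in galactose medium is quantified by luminescence.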
Glioma ERSR ind = qHTS for Inducers of the Endoplasmic Reticulum Stress Response (ERSR) in Human Glioma: qHTS; U87-MG GRP78 promoter luciferase reporter, 16 h; Potency, µM, most hits filed as activators; 420,000 compounds, 0.02% hits; further: series mostly up to about 76 µM; nearly all actives have a fitted effect of over 35% in size
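Stably transfected U87-MG glioma cells carrying a GRP78-based luciferase sensor; 16 h compound incubation. Luminescence end-point read 10 min after Bright-Glo addition at room temperature.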
TDP-43 yeast inh = qHTS of TDP-43 Inhibitors. TDP-43 expressing yeast growth rescue, BacTiter-Glo, 24 h. Potency, µM (titrated, usually from 46.1 µM), usual class: activators. 410,000 compounds, 1.8% hits. AID 652104, 2013; further: nearly all actives have a fitted effect of over 50% in size
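Galactose-induced TDP-43 yeast, OD600=0.02, compound pinned; 24 hr, 30 deg C; BacTiter-Glo luminescence for growth. Inhibitors of TDP-43 toxicity read as activators.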
A-T KAP1 phos = qHTS Assay for Identifying a Potential Treatment of Ataxia-Telangiectasia; F2112 A-T fibroblasts, KAP-1 phosphorylation AlphaLISA; neocarzinostatin DNA damage 30 min before lysis; Potency, µM (top dose mostly 57.5 µM), usual class: activators; 320,000 compounds, 0.19% hits; further: nearly all actives have a fitted effect of over 45% in size
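hTERT-immortalized A-T patient fibroblasts (F2112), 500 cells/well in OPTI-MEM, 1% FBS, got compounds for 60 min, then NCS for 30 min at 37C. Lysates were then assayed for phospho-KAP-1 by AlphaLISA (anti-pKAP1 donor, anti-KAP1 acceptor beads), 6 hr at 25C.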
Numbers stand for hits; – = inactive; ? = inconclusive; · = no result shown; ! = not confirmed by another sample. In the library only some 2.1% were active in any assay of this set; here they are far more common. The call rests on the fitted dose curve; in most records, active means well fitted curve in the direction sought with a large enough effect; inconclusive means small, poorly fitted or top-dose-only effect, or another doubt; inactive means no such curve, though single readings can be large; an effect the other way counts as inactive or inconclusive.

SMILES | Mito fusion act | Abeta rescue | aSyn rescue | Glioma ERSR ind | TDP-43 yeast inh | A-T KAP1 phos
c1csc(-c2nnc(N3CCCCCC3)c3ccccc23)c1 | – | – | – | – | – | –
O=C(c1cc(-c2ccc3c(c2)OCO3)on1)N1CCN(c2ccc(F)cc2)CC1 | – | – | – | – | – | ·
COc1ccc2c(c1)CCCC2NS(=O)(=O)OCC(Cl)(Cl)Cl (stereo unspecified) | – | – | – | – | 35.5µM | –
Cc1ccc(C)c2nc3sc(C(=O)O)cc3cc12 | – | – | – | – | 14µM | –
Cc1ccccc1NC(=O)C1C2C=CC(C3CC23)C1C(=O)O (stereo unspecified) | – | – | – | – | 11µM | –
O=C(ON=C1CCN(S(=O)(=O)c2ccccc2)CC1)c1cccc(Cl)c1 | – | – | – | – | ? | –
Nc1cc(N2CCOCC2)c(Cl)cc1[N+](=O)[O-] | – | – | – | – | 20µM | –
C=CCNC(=O)/C(C#N)=C/c1ccccc1Cl | – | ? | – | – | – | –
Cc1cccc(CSc2nnc(-c3ccco3)o2)c1 | – | – | – | – | 18µM | –
COc1cc(/C=C2/SC(=S)N(Cc3ccccc3)C2=O)ccc1O | – | – | – | – | – | –
COc1ccc(C(=O)OCC(=O)NC(=O)NC2CCCC2)c(O)c1 | – | – | – | – | – | –
CCNC(=O)NCCCOc1cccc(CN2CCCCC2)c1 | · | · | · | – | · | ·
COc1ccc(-n2cnnc2SCc2cnc(-c3ccccc3)s2)cc1 | – | – | – | – | 20µM | –
Cc1noc(NS(=O)(=O)c2ccc(N/C=C/C(=O)c3cccnc3)cc2)c1C | – | – | 20µM | – | – | –
O=C(c1ccc2nccnc2c1)N1CCN(c2cccc(C(F)(F)F)c2)CC1 | – | – | – | – | – | –
COc1ccc(NC(=O)CC2C(=O)N(c3ccc(C)cc3)C(=O)N2Cc2cccnc2)cc1 (stereo unspecified) | · | – | · | – | – | ·
CC1(C)CC(=O)C(Sc2ccc(Br)cc2)=C(O)C1 | – | – | – | – | 13µM | –
Cn1cccc1C(=O)Nc1nc(-c2ccccn2)cs1 | – | ? | ? | – | 14.1µM | –
NC(=S)NNC(=O)COc1ccccc1O | – | – | – | – | – | 15.8µM
O=C(NC(=S)N1CCN(c2nc(-c3ccccc3)cs2)CC1)c1cncc(Br)c1 | – | ? | ? | – | 16µM | –
CCOC(=O)c1nnc(-c2ccccc2)nc1NCc1ccc(Cl)cc1 | – | – | – | – | 12.6µM | –
COC(=O)c1cc(CNC(=O)c2ccccc2OC)cc(NC(=O)c2ccccc2F)c1 | · | · | · | – | · | ·
Cn1c(=O)c(-c2ccccc2)c(O)c2ccccc21 | – | – | – | – | 20µM | –
Nc1nc(N)nc(-c2ccc(Cl)c(Cl)c2)n1 | – | – | – | – | 22.4µM | –
COc1cc(OC)c(NC(=O)CSc2cc(=O)n(C)c3ccc(Cl)cc23)cc1Cl | · | – | · | – | – | ·
SMILES | Mito fusion act | Abeta rescue | aSyn rescue | Glioma ERSR ind | TDP-43 yeast inh | A-T KAP1 phos
Cc1ccc(C(=O)N(Cc2cc3cccc(C)c3nc2N(C)C)CC2CCCO2)cc1 (stereo unspecified) | · | · | · | – | · | ·
CCn1c(CN2CCC(C)CC2)nc2cc(NC(=O)COc3ccc([N+](=O)[O-])cc3)ccc21 | · | – | · | – | – | ·
CC(C)(C)OC(=O)N1CSC[C@H]1C(=O)NC[C@H](CC(=O)O)c1ccc(Cl)cc1 | – | – | – | – | – | 7.1µM
O=C(NCC1Cc2cccc(-c3cnccn3)c2O1)C1COc2ccccc2O1 (stereo unspecified) | · | · | · | – | · | ·
COc1ccc(-c2csc(NC(=O)C3COc4ccccc4O3)n2)cc1OC (stereo unspecified) | – | – | – | – | 35µM | –
N#Cc1c(-c2ccco2)cc(C2CC2)nc1N | – | – | – | – | – | –
CCc1ccc(OC(C)C(=O)N2CCC(c3nc4ccccc4s3)CC2)cc1 (stereo unspecified) | · | – | · | – | 16µM | ·
CCN=C1S/C(=C\c2cn(CC)c3ccccc23)C(=O)N1CC | – | – | – | – | 18µM | –
O=C(c1oc(=O)c2ccccc2c1-c1ccccc1)N1CCOCC1 | – | – | – | – | – | –
COc1cccc(C2=CC(=O)C[C@H](c3ccc(Cl)cc3)C2)c1 | ? | – | – | – | 13µM | –
COc1ccccc1C(=O)O/N=C(\N)c1ccccc1Cl | – | – | – | – | 15.8µM | –
CCOC(=O)C1=NN(C(=O)c2ccc(OC)cc2)C(O)(c2ccc(Cl)cc2)C1 (stereo unspecified) | – | ? | ? | – | ? | –
CO[C@H]1[C@H](NC(=O)c2ccco2)c2ccccc2C12CCN(Cc1cccn1-c1ccccn1)CC2 | · | · | · | – | · | ·
Cc1oc(-c2ccccc2NC(=O)C2CCC2)nc1CNC(=O)c1ccc2ccccc2c1 | · | · | · | – | · | ·
CN1[C@@H]2CC[C@@H]1CC(OC(=O)[C@H](CO)c1ccccc1)C2 (stereo partly specified) | · | · | · | – | · | ·
CC(C)CO/N=C1/[C@H]2O[C@@H]2[C@@H](O)[C@H]2[C@H]1CCn1c(=O)n(C)c(=O)n12 | · | · | · | – | · | ·
O=C(Nc1nc(-c2ccccc2)ns1)c1cccs1 | ? | – | – | – | – | –
CC(=O)N1N=C(c2ccccc2)CC1c1cccc([N+](=O)[O-])c1 (stereo unspecified) | – | – | – | – | 13µM | –
Cc1cc(S(=O)(=O)c2ccc(Cl)cc2)nc(S(=O)(=O)c2ccc(Cl)cc2)c1C#N | · | – | – | – | 3.5µM | ·
CC[C@]12CCCN3CCc4c(n(c5ccccc45)C(=O)C1)[C@H]32 | · | · | · | – | · | ·
Cc1c(C)c2c(c(C)c1OC(=O)CCC(=O)OCCO)CC[C@](C)(CCC[C@H](C)CCC[C@H](C)CCCC(C)C)O2 | · | · | · | – | · | ·
CC(C)(C)c1cc2nc(NCc3cccc(Cl)c3)ccn2n1 | · | ? | ? | – | 25.1µM | ·
COc1ccc(C=O)cc1COc1ccc2c(c1)OCO2 | – | – | – | – | 14µM | –
CCSc1nc(C)cc(C)c1S(=O)(=O)c1ccccc1C | – | – | – | – | – | –
COc1ccc(C)cc1N(C)C(=O)c1sc2nc3n(c(=O)c2c1C)CCCCC3 | · | – | · | – | – | ·

High-throughput results from PubChem BioAssay.
